Experimental data published in PubChem BioAssay AID1159580 (chemical genetic matrix, 2015).
In all, about 5,500 compounds went through this assay and about 2,000 (36%) were called active. Another 18% or so got no clear call; they are omitted. No stated cut-off is given here; in the data, active means normalized growth mostly below about 0.91 (no sharp cut-off); inconclusive means no clear call, values can overlap the other calls; inactive means mostly above about 0.92. This is one part of the list.

Assay: chemical genetic growth profiling, strain panel (AID 1159580);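 further: tested at 20 µM; growth read once vehicle control cultures reached saturation at 30 °C; 1 = growth at the plate median or of vehicle wells; lower values mean less growth of the strain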
Conditions: growth OD

Measured: normalized growth

C[C@H](N)[C@H](O)c1ccc(O)c(O)c1
inactive: S. cerevisiae deletion strains, locus YJR066W, strain TOR1, hits give low values 0.948 | S. cerevisiae deletion strains, locus YJR075W, strain HOC1, hits give low values 0.993 | S. cerevisiae deletion strains, locus YKL009W, strain mrt4, hits give low values 0.994 | S. cerevisiae deletion strains, locus YKL068W, hits give low values 0.986 | S. cerevisiae deletion strains, locus YKL085W, strain MDH1 (second series), hits give low values 0.983 | S. cerevisiae deletion strains, locus YKL085W, strain MDH1, hits give low values 0.983 | S. cerevisiae deletion strains, locus YKL160W, strain elf1, hits give low values 0.981 | S. cerevisiae deletion strains, locus YKR001C, strain vps1, hits give low values 0.978 | S. cerevisiae deletion strains, locus YKR026C, strain gcn3, hits give low values 1 | S. cerevisiae deletion strains, locus YKR091W, strain srl3, hits give low values 0.998 | S. cerevisiae deletion strains, locus YLL001W, strain dnm1, hits give low values 0.954 | S. cerevisiae deletion strains, locus YLL026W, hits give low values 1.01 | S. cerevisiae deletion strains, locus YLL041C, strain sdh2, hits give low values 1.01 | S. cerevisiae deletion strains, locus YLR027C, strain aat2, hits give low values 1.01 | S. cerevisiae deletion strains, locus YLR039C, strain RIC1, hits give low values 0.959 | S. cerevisiae deletion strains, locus YLR058C, strain SHM2, hits give low values 0.993 | S. cerevisiae deletion strains, locus YLR102C, strain apc9, hits give low values 0.988 | S. cerevisiae deletion strains, locus YLR113W, strain HOG1, hits give low values 0.967 | S. cerevisiae deletion strains, locus YLR221C, strain rsa3, hits give low values 0.979 | S. cerevisiae deletion strains, locus YLR258W, strain gsy2, hits give low values 0.996 | S. cerevisiae deletion strains, locus YLR262C, strain YPT6 (second series), hits give low values 0.974 | S. cerevisiae deletion strains, locus YLR262C, strain YPT6, hits give low values 1.04 | S. cerevisiae deletion strains, locus YLR268W, strain sec22, hits give low values 0.969 | S. cerevisiae deletion strains, locus YLR320W, strain mms22, hits give low values 1.01 | S. cerevisiae deletion strains, locus YLR330W, strain CHS5, hits give low values 0.995 | S. cerevisiae deletion strains, locus YLR342W, strain FKS1 (second series), hits give low values 0.968 | S. cerevisiae deletion strains, locus YLR342W, strain FKS1, hits give low values 1.01 | S. cerevisiae deletion strains, locus YLR357W, strain rsc2, hits give low values 0.983 | S. cerevisiae deletion strains, locus YLR370C, strain arc18, hits give low values 1 | S. cerevisiae deletion strains, locus YLR371W, strain rom2, hits give low values 0.963 | S. cerevisiae deletion strains, locus YLR384C, strain iki3, hits give low values 0.998 | S. cerevisiae deletion strains, locus YLR418C, strain cdc73, hits give low values 0.948 | S. cerevisiae deletion strains, locus YML016C, strain PPZ1, hits give low values 0.994 | S. cerevisiae deletion strains, locus YML032C, strain rad52, hits give low values 0.988 | S. cerevisiae deletion strains, locus YML120C, strain ndi1, hits give low values 0.985 | S. cerevisiae deletion strains, locus YML124C, strain tub3, hits give low values 0.994 | S. cerevisiae deletion strains, locus YMR058W, strain fet3, hits give low values 1 | S. cerevisiae deletion strains, locus YMR078C, strain ctf18, hits give low values 0.973 | S. cerevisiae deletion strains, locus YMR125W, strain sto1, hits give low values 0.994 | S. cerevisiae deletion strains, locus YMR129W, hits give low values 1 | S. cerevisiae deletion strains, locus YMR205C, strain PFK2, hits give low values 0.994 | S. cerevisiae deletion strains, locus YMR223W, strain ubp8, hits give low values 0.953 | S. cerevisiae deletion strains, locus YMR231W, strain pep5, hits give low values 0.999 | S. cerevisiae deletion strains, locus YMR263W, strain SAP30, hits give low values 0.997 | S. cerevisiae deletion strains, locus YMR307W, strain GAS1, hits give low values 0.95 | S. cerevisiae deletion strains, locus YNL067W, strain RPL9B, hits give low values 1 | S. cerevisiae deletion strains, locus YNL071W, strain lat1, hits give low values 1.02 | S. cerevisiae deletion strains, locus YNL183C, strain NPR1, hits give low values 0.963 | S. cerevisiae deletion strains, locus YNL209W, strain ssb2, hits give low values 0.991 | S. cerevisiae deletion strains, locus YNL233W, strain BNI4, hits give low values 0.987 | S. cerevisiae deletion strains, locus YNL248C, strain rpa49, hits give low values 0.995 | S. cerevisiae deletion strains, locus YNL250W, strain rad50, hits give low values 0.967 | S. cerevisiae deletion strains, locus YNL271C, strain bni1, hits give low values 0.964 | S. cerevisiae deletion strains, locus YNL298W, strain CLA4, hits give low values 0.966 | S. cerevisiae deletion strains, locus YNL307C, strain MCK1, hits give low values 0.979 | S. cerevisiae deletion strains, locus YNL322C, strain KRE1 (second series), hits give low values 0.991 | S. cerevisiae deletion strains, locus YNR049C, strain mso1, hits give low values 1 | S. cerevisiae deletion strains, locus YNR052C, strain pop2, hits give low values 0.963 | S. cerevisiae deletion strains, locus YOL006C, strain TOP1, hits give low values 0.878 | S. cerevisiae deletion strains, locus YOL012C, strain htz1 1.03 | S. cerevisiae deletion strains, locus YOL147C, strain pex11, hits give low values 0.983 | S. cerevisiae deletion strains, locus YOR001W, strain rrp6, hits give low values 1.02 | S. cerevisiae deletion strains, locus YOR061W, strain CKA2, hits give low values 0.996 | S. cerevisiae deletion strains, locus YOR069W, strain VPS5, hits give low values 0.99 | S. cerevisiae deletion strains, locus YOR070C, strain gyp1, hits give low values 1 | S. cerevisiae deletion strains, locus YOR080W, strain dia2, hits give low values 1.01 | S. cerevisiae deletion strains, locus YOR083W, strain WHI5, hits give low values 0.981 | S. cerevisiae deletion strains, locus YOR106W, strain vam3, hits give low values 0.976 | S. cerevisiae deletion strains, locus YOR136W, strain idh2, hits give low values 0.991 | S. cerevisiae deletion strains, locus YOR144C, strain elg1, hits give low values 0.984 | S. cerevisiae deletion strains, locus YOR184W, strain ser1, hits give low values 0.977 | S. cerevisiae deletion strains, locus YOR231W, strain MKK1, hits give low values 1.01 | S. cerevisiae deletion strains, locus YOR265W, strain rbl2, hits give low values 1 | S. cerevisiae deletion strains, locus YOR270C, strain vph1, hits give low values 1.02 | S. cerevisiae deletion strains, locus YOR290C, strain snf2, hits give low values 0.958 | S. cerevisiae deletion strains, locus YOR316C, strain cot1, hits give low values 0.986 | S. cerevisiae deletion strains, locus YPL051W, strain arl3, hits give low values 0.976 | S. cerevisiae deletion strains, locus YPL078C, strain atp4, hits give low values 0.989 | S. cerevisiae deletion strains, locus YPL106C, strain sse1, hits give low values 0.959 | S. cerevisiae deletion strains, locus YPL240C, strain hsp82, hits give low values 1.01 | S. cerevisiae deletion strains, locus YPL241C, strain CIN2, hits give low values 1 | S. cerevisiae deletion strains, locus YPL256C, strain CLN2, hits give low values 0.992 | S. cerevisiae deletion strains, locus YPR119W, strain clb2, hits give low values 0.982 | S. cerevisiae deletion strains, locus YPR141C, strain kar3, hits give low values 0.975 | S. cerevisiae deletion strains, locus YPR163C, strain tif3, hits give low values 0.986 | S. cerevisiae deletion strains, locus YPR167C, strain met16, hits give low values 0.993 | S. cerevisiae deletion strains, strain wtn01, hits give low values 0.971 | S. cerevisiae strains, strain wild type, hits give low values 1.01
